Test results taken from the supplement of paper PMC10849652.
Targets with a hit are over-represented here; the source holds about 7,900 in all. About 0.6% of all pairs of compound and target were hits. Unmarked numbers belong to inactive results.

How the values were obtained:
Test in all cases: log2 fold change, soluble protein after heating vs DMSO (PISA); higher = thermal stabilisation; K562 cells, 10 uM, 30 min; active = over 0.2 and 3.5 SD of the protein, either way, in both replicates (recomputed)
[1] = compound: C#Cc1cccc(Nc2ncnc3cc(OCCOC)c(OCCOC)cc23)c1 [erlotinib]
Procedure, shortened: (§1)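 Quantification of soluble protein used TMTpro 16plex LC-MS/MS, with channel sums equalised. Samples were the supernatant after 21,000xg for 90 min of pooled aliquots from K562 cells (2×10^6 cells/mL) treated with 10 μM compound for 30 min, heated for 3 min over 48°C-58°C, and extracted in PBS with 0.5% NP-40 at 4°C. Values, from duplicates, describe thermal stability against control samples on a log2 fold-change scale.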

[2] = compound: C/C(=N\NC(=O)C1=CC(=CC=C1)S(=O)(=O)N2CCOCC2)/C3=C(C=CC(=C3)Cl)O
Procedure, shortened: as §1

[3] = compound: C1=CC(=C(C=C1Cl)C2=NC3=NC=CN=C3C(=N2)NC4=CC=NC=C4)F
Procedure, shortened: as §1

[4] = compound: C1=CC(=CC=C1C2=NC3=C(N2)C=C(C=C3)C(=O)N)OC4=CC=C(C=C4)Cl
Procedure, shortened: as §1

[5] = compound: C1=CC2=C(C=CC(=C2)/C=C\3/C(=O)NC(=NCC4=CC=CS4)S3)N=C1
Procedure, shortened: as §1

[6] = compound: C1=CC2=NC=CN=C2C=C1/C=C/3\C(=O)NC(=O)S3
Procedure, shortened: as §1

[7] = compound: C1=CC=C(C=C1)C2=NC(=C(N2)C3=CC=NC=C3)C4=CC(=C(C=C4)Cl)O
Procedure, shortened: as §1

[8] = compound: C1=CC=C2C(=C1)C3=NNC4=CC=CC(=C43)C2=O
Procedure, shortened: as §1

[9] = compound: C1CCN(C1)C(=O)NC2=CC=CC(=C2)NC3=NC=C(C(=N3)NCCC4=CN=CN4)Br
Procedure, shortened: as §1

[10] = compound: C1CN(CCC1(CC2=CC=C(C=C2)Cl)N)C3=NC=NC4=C3C=CN4
Procedure, shortened: as §1

UniProt P23919, sequence (P23919 whole entry, looked up): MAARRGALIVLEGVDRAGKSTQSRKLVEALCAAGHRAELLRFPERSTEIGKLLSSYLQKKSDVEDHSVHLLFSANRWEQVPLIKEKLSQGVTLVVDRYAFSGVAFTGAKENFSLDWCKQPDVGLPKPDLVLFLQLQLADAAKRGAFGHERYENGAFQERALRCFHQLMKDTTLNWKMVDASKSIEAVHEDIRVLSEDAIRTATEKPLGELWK
UniProt Q8TAG9, sequence (Q8TAG9 whole entry, looked up): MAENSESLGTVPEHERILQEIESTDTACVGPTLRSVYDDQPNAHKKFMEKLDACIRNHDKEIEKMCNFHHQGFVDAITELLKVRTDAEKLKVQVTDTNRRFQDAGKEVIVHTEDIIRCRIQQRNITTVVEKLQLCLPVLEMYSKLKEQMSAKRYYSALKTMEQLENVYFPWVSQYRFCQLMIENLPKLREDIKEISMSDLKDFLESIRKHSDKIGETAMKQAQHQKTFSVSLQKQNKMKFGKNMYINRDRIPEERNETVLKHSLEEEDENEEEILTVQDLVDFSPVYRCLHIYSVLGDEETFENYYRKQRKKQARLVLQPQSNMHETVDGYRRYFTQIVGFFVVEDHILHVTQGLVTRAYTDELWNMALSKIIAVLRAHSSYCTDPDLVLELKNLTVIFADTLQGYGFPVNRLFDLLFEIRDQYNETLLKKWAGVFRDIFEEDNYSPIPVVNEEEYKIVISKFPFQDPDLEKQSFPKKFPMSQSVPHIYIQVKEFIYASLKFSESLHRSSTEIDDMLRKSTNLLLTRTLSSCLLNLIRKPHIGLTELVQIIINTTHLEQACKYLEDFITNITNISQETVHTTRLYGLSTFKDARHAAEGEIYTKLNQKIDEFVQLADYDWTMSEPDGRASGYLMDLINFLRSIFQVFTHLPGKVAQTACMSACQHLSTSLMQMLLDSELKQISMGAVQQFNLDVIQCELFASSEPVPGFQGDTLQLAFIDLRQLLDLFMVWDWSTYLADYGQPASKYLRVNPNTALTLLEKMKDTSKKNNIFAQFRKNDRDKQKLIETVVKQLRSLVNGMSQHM
UniProt Q9NSI2, sequence (Q9NSI2 whole entry, looked up): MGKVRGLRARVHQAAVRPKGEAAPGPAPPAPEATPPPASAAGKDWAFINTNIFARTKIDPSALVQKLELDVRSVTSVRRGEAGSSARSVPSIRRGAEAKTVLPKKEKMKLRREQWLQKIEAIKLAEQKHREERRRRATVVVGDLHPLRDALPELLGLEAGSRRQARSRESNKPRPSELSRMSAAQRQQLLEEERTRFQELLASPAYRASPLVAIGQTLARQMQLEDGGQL
UniProt Q96GG9, sequence (Q96GG9 whole entry, looked up): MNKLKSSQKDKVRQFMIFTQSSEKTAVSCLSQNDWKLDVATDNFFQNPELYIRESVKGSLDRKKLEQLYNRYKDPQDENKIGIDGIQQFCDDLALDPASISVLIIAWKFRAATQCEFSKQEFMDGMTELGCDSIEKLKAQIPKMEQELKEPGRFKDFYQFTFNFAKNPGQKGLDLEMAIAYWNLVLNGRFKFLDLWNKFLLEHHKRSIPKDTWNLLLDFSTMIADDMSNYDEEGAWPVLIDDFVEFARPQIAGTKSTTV
UniProt Q14203, sequence (Q14203 whole entry, looked up): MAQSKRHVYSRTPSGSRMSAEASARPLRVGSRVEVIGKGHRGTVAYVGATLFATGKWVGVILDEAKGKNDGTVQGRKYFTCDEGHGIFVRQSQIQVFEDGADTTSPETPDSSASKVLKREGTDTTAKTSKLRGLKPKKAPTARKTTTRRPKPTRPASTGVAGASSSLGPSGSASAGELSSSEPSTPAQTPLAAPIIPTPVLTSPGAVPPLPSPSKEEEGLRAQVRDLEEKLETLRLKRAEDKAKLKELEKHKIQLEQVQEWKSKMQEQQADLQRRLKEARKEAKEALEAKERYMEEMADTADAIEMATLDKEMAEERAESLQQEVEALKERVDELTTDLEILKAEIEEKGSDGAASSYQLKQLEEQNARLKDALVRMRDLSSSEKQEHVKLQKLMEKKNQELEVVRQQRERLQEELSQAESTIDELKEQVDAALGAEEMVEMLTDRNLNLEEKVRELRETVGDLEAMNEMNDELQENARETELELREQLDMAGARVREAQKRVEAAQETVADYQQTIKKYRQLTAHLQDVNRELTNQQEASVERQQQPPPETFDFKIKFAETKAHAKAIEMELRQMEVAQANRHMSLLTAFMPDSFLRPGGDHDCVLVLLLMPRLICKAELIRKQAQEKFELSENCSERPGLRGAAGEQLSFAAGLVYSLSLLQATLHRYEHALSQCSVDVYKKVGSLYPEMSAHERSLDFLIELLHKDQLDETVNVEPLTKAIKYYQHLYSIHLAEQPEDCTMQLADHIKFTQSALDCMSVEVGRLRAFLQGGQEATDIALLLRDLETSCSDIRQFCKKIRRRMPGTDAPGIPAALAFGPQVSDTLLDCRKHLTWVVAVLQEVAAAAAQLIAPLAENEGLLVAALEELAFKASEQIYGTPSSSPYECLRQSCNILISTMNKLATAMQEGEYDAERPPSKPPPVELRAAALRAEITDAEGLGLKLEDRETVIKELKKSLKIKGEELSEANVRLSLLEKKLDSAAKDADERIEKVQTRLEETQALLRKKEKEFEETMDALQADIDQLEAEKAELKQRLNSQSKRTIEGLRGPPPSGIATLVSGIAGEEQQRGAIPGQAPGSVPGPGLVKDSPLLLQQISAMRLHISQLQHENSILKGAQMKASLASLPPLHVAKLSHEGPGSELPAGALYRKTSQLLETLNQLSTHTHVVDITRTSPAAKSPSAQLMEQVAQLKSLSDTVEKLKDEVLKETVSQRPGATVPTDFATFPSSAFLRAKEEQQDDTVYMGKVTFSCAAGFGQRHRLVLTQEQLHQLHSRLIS
UniProt Q9NV06, sequence (Q9NV06 whole entry, looked up): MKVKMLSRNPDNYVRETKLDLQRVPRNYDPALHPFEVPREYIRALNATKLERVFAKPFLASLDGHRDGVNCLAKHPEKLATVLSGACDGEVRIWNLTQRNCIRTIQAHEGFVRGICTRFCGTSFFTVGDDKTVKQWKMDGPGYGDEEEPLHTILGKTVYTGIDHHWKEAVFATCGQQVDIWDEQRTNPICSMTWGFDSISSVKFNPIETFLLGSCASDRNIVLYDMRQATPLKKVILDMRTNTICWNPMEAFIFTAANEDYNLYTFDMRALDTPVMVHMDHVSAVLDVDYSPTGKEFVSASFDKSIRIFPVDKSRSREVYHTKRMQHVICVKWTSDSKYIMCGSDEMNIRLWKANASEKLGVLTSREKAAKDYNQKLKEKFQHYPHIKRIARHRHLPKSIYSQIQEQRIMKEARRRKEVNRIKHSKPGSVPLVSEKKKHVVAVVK
UniProt Q6IAN0, sequence (Q6IAN0 whole entry, looked up): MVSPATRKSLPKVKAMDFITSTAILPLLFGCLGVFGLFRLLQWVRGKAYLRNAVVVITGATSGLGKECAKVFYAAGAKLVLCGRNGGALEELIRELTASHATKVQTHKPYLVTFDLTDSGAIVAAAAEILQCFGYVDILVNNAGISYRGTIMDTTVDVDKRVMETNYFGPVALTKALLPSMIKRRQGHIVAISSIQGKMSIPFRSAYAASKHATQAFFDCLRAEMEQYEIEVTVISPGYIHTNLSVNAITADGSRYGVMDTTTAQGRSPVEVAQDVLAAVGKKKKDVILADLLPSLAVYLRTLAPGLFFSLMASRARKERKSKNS
UniProt Q16531, sequence (Q16531 whole entry, looked up): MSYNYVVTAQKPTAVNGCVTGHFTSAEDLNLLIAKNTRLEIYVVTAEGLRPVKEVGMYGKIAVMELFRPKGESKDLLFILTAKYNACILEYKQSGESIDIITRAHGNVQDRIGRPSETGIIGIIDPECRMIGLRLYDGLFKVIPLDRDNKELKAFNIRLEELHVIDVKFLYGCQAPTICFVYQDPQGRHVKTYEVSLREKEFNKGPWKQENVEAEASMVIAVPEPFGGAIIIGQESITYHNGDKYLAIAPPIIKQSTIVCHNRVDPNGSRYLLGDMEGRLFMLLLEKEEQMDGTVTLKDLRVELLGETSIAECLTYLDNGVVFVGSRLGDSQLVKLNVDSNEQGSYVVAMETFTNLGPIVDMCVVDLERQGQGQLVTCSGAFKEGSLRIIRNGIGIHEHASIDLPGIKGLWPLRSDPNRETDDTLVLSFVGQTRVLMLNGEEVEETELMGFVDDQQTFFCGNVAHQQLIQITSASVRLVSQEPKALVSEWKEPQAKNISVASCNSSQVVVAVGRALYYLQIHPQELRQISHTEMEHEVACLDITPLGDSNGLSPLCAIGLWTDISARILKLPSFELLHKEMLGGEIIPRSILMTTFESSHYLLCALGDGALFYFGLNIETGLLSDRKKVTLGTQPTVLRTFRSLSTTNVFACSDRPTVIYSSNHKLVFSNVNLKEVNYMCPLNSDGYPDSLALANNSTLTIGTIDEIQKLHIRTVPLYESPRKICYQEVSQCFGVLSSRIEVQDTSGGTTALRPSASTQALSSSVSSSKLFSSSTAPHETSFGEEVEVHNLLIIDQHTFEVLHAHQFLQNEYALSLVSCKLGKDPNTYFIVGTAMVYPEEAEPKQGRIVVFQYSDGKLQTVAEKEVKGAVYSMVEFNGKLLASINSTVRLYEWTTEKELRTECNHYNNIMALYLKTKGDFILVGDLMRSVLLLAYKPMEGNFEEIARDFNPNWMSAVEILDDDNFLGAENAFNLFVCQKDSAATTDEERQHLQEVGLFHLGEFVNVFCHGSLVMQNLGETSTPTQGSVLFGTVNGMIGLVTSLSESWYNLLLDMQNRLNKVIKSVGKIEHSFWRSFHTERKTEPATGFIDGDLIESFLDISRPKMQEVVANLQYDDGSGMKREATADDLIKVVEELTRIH
UniProt Q9BU89, sequence (Q9BU89 whole entry, looked up): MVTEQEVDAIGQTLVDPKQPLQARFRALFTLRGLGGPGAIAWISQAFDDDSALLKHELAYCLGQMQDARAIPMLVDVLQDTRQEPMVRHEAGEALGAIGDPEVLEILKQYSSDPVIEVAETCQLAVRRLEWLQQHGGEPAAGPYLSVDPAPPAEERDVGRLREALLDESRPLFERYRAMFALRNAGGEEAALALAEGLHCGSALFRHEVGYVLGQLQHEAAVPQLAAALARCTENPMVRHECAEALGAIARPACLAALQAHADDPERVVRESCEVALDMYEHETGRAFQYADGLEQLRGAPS

Target | log2 fold change [1] | log2 fold change [2] | log2 fold change [3] | log2 fold change [4] | log2 fold change [5] | log2 fold change [6] | log2 fold change [7] | log2 fold change [8] | log2 fold change [9] | log2 fold change [10]
ELOC (UniProt Q15369) | -0.055 | 0.124 | 0.066 | 0.017 | 0.117 | 0.048 | 0.075 | 0.009 | -0.016 | -0.024
DAB2 (UniProt P98082) | 0.107 | 0.112 | 0.01 | -0.035 | 0.037 | 0.008 | 0.002 | 0.019 | -0.156 | -0.006
DUS2 (UniProt Q9NX74) | -0.002 | -0.022 | 0.043 | 0.088 | 0.166 | -0.011 | -0.009 | -0.123 | -0.028 | 0.021
ERLIN1 (UniProt O75477) | -0.081 | 0.013 | -0.097 | -0.001 | -0.015 | -0.011 | -0.006 | -0.047 | 0.008 | -0.124
CWC27 (UniProt Q6UX04) | 0.084 | -0.023 | 0.055 | -0.049 | 0.021 | 0.02 | 0.041 | -0.102 | -0.086 | -0.053
DOHH (UniProt Q9BU89) | -0.001 | -0.102 | -0.046 | 0 | 0.083 | -0.183 | 0.064 | 0.038 | -0.051 | 0.026
DCUN1D1 (UniProt Q96GG9) | -0.038 | 0.052 | 0.041 | -0.009 | 0.015 | 0.001 | 0.021 | -0.014 | -0.017 | 0.024
EIF4E2 (UniProt O60573) | 0.013 | 0.056 | -0.026 | -0.045 | -0.007 | -0.054 | -0.111 | -0.009 | -0.032 | -0.008
DHCR7 (UniProt Q9UBM7) | 0.113 | 0.041 | -0.095 | -0.056 | 0.071 | 0.022 | 0.038 | -0.003 | -0.037 | 0.623 (active)
EIF2AK1 (UniProt Q9BQI3) | -0.002 | 0.006 | -0.042 | 0 | -0.029 | -0.114 | -0.029 | 0.021 | -0.007 | 0.012
DDX5 (UniProt P17844) | 0.13 | 0.101 | 0.072 | 0 | -0.003 | -0.046 | 0.059 | -0.032 | -0.061 | -0.127
DOCK8 (UniProt Q8NF50) | 0.259 | 0.001 | 0.182 | 0.04 | -0.092 | -0.021 | -0.046 | 0.059 | -0.076 | -0.071
DFFB (UniProt O76075) | -0.015 | 0.103 | 0.022 | 0.035 | 0.101 | 0.016 | 0.037 | -0.005 | -0.305 (active) | -0.039
EED, A0A5F9ZI63 | 0.056 | 0.049 | -0.04 | 0.028 | -0.1 | 0.05 | -0.036 | -0.033 | 0.032 | 0.012
FADS1, A0A0A0MR51 | 0.016 | -0.11 | -0.049 | -0.134 | 0.09 | 0.05 | 0.231 (active) | -0.008 | -0.006 | 0.002
DDB1 (UniProt Q16531) | -0.03 | 0.006 | 0.009 | 0.022 | 0.003 | 0.014 | -0.019 | -0.032 | 0.018 | 0.04
FAM207A (UniProt Q9NSI2) | -0.082 | -0.092 | -0.039 | -0.032 | -0.204 | -0.018 | -0.027 | 0.006 | -0.159 | -0.054
EXOC7 (UniProt Q9UPT5) | 0.032 | 0.074 | 0.001 | -0.042 | 0.048 | 0.016 | 0.011 | -0.016 | -0.023 | -0.014
CTSL (UniProt P07711) | -0.005 | -0.173 | -0.036 | -0.022 | -0.203 | 0.019 | -0.002 | -0.041 | -0.023 | 0.005
DCAF6 isoform 3 (UniProt Q58WW2) | 0.035 | 0 | 0.035 | 0.014 | 0.007 | 0.045 | 0.008 | -0.036 | 0.042 | 0.055
DHRS7B (UniProt Q6IAN0) | -0.039 | 0.07 | 0.011 | 0.009 | 0.027 | 0.012 | 0.144 | 0.034 | -0.037 | 0.058
DTYMK (UniProt P23919) | -0.007 | 0.025 | 0.013 | 0.04 | -0.027 | 0.044 | -0.017 | 0.095 | 0.015 | 0.016
DYNC1I2 isoform 2 (UniProt Q13409) | 0.018 | 0.155 | 0.057 | -0.056 | -0.202 | -0.013 | 0.17 | 0.057 | -0.062 | 0.029
DNM2 (UniProt P50570) | 0.042 | 0.065 | 0.01 | -0.025 | 0.046 | -0.001 | 0.019 | 0.033 | 0.015 | -0.003
ECH1 (UniProt Q13011) | -0.027 | 0.053 | 0.243 | 0 | 0.126 | -0.018 | 0.541 (active) | 0.361 (active) | -0.028 | -0.064
EXOC6 (UniProt Q8TAG9) | 0.073 | 0.127 | 0.006 | -0.025 | 0.096 | 0.076 | 0.069 | 0.003 | -0.045 | -0.042
EEF1G isoform 2 (UniProt P26641) | -0.051 | 0.062 | -0.009 | -0.016 | -0.036 | -0.021 | 0.083 | 0.012 | 0.001 | -0.031
DCTN1 isoform 4 (UniProt Q14203) | 0.04 | 0.031 | -0.053 | -0.033 | 0.037 | -0.009 | -0.023 | 0.05 | 0.046 | -0.072
EIF4G1 isoform 8 (UniProt Q04637) | -0.092 | 0.128 | -0.065 | 0.011 | -0.036 | -0.089 | -0.099 | -0.246 | -0.197 | -0.28
DCAF13 (UniProt Q9NV06) | -0.085 | -0.172 | -0.441 | 0.079 | -0.114 | -0.05 | -0.034 | -0.047 | 0.044 | -0.094
